Assay [1] is described as follows: TOX21_p53_BLA_p2_viability: Viability Assessment in the Tox21 HCT-116 p53 Agonism Beta-lactamase Assay, Phase 2 (AID 2283591).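 Also: compound exposure lasted 16 h at 37 °C; actives lower the ATP signal meaning cytotoxicity.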 In short, it runs like this:
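HCT-116 p53-bla cells (4000/well) rested 5 h at 37C, then received compounds in DMSO (217-fold dilution) for 16 h at 37C, 5% CO2. After the CCF4 read, CellTiter-Glo was added; ATP luminescence was read after 30 min at room temperature.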

Assay [2] deals with Cellular tumor antigen p53 (Homo sapiens) (UniProt P04637). As to the kind of experiment: TOX21_p53_BLA_p2_ratio: Tox21 HCT-116 p53 Agonism Beta-lactamase Assay, Ratio, Phase 2 (AID 2283592). In short, it runs like this: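 Read-out is the blue/green (460/530 nm, 405 nm excitation) ratio after 2 h CCF4-AM loading, fitted as gain versus DMSO. Compounds, pinned at 217-fold dilution from DMSO stocks, stayed 16 h on HCT-116 beta-lactamase reporter cells seeded 5 h earlier.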
Cellular tumor antigen p53 (Homo sapiens), sequence (P04637 whole entry, looked up): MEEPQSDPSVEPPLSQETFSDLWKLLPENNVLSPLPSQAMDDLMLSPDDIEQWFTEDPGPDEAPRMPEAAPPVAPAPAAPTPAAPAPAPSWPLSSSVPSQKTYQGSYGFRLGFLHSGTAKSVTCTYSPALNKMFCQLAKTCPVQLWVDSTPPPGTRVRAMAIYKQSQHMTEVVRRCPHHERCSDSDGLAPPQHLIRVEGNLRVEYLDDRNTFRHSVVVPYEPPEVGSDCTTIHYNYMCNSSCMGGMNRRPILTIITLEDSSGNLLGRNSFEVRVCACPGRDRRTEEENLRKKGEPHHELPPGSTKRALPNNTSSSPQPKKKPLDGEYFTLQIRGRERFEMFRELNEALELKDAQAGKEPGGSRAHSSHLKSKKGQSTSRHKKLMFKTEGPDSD

Assay [3] is described as follows: TOX21_p53_BLA_p3_viability: Viability Assessment in the Tox21 HCT-116 p53 Agonism Beta-lactamase Assay, Phase 3 (AID 2283593).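 Also: cells exposed to compound for 16 h before reading.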 In outline:
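HCT-116 cells (4000/well) rested 5 h at 37C, then got DMSO compounds by pin tool (217-fold dilution) for 16 h at 37C, 5% CO2. After the bla read, CellTiter-Glo was added and luminescence read at 30 min, room temperature.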

Assay [4] addresses Cellular tumor antigen p53 (Homo sapiens) (UniProt P04637). The experiment in a line: TOX21_p53_BLA_p3_ratio: Tox21 HCT-116 p53 Agonism Beta-lactamase Assay, Ratio, Phase 3 (AID 2283596). In short, it runs like this:
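Cells were seeded at 4000/well, rested 5 h at 37C, then dosed with DMSO compound solutions (217-fold dilution) for 16 h. CCF4-AM substrate was loaded for 2 h at room temperature, and the 460/530 nm emission ratio was fitted for gain of signal versus DMSO.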

Assay [5] in a line: TOX21_p53_BLA_p4_viability: Viability Assessment in the Tox21 HCT-116 p53 Agonism Beta-lactamase Assay, Phase 4 (AID 2283597).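 Also: hits lower the luminescence signal meaning cytotoxicity.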 In short, it runs like this: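 Cytotoxicity as reduced cellular ATP (CellTiter-Glo luminescence, 30 min room temperature), measured in the same wells following the CCF4 FRET p53 reading. Human HCT-116 cells received compounds in DMSO (217-fold dilution) for 16 h.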

Assay [6] concerns the target Cellular tumor antigen p53 (Homo sapiens) (UniProt P04637). As to the kind of experiment: TOX21_p53_BLA_p5_ratio: Tox21 HCT-116 p53 Agonism Beta-lactamase Assay, Ratio, Phase 5 (AID 2283599). In outline:
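HCT-116 cells carrying a p53-inducible beta-lactamase reporter were seeded at 4000 cells/well and dosed after 5 h with compound in DMSO (217-fold dilution). After 16 h at 37C, CCF4-AM substrate was added for 2 h, and the 460/530 nm emission ratio was scored as gain-of-signal versus DMSO.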

Assay [7] is described as follows: TOX21_p53_BLA_p5_viability: Viability Assessment in the Tox21 HCT-116 p53 Agonism Beta-lactamase Assay, Phase 5 (AID 2283600). In outline:
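Viability came from CellTiter-Glo ATP luminescence, read after 30 min at room temperature. Before this, HCT-116 p53-bla cells (4000/well) had 16 hours of compound exposure at 37C, with DMSO stocks diluted 217-fold on transfer.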

For assay [8], the target named is Cellular tumor antigen p53 (Homo sapiens) (UniProt P04637). As to the kind of experiment: TOX21_p53_BLA_p4_ratio: Tox21 HCT-116 p53 Agonism Beta-lactamase Assay, Ratio, Phase 4 (AID 2283601). In outline: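 HCT116 cells carrying an inducible beta-lactamase reporter were plated at 4000 cells/well, rested 5 h, then exposed to compounds in DMSO (217-fold dilution) for 16 h at 37C. CCF4-AM substrate was loaded 2 h at room temperature; 460/530 nm emission ratio scored gain-of-signal versus DMSO.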

Results filed as inconclusive are left out. Activity calls are given as the source filed them. The calls were made as follows: active = hit-call score of the fitted dose curve at least 0.9, where 1 is the maximum; inconclusive = response in the unintended direction; inactive = score below 0.9.

As for `CCN(CC)CCOc1ccc(Cc2ccccc2)cc1`, the AC50 (as a rule, the midpoint of the concentration-response curve, whichever way the signal moves) is 42.2 µM (active) in assay [1] and 33.8 µM (active) in assay [5]. In addition, the outcome in assay [2], in assay [3], in assay [4], in assay [6], in assay [7] and in assay [8] was inactive.
As for `CN1[C@@H](CC(=O)c2ccccc2)CCC[C@H]1C[C@H](O)c1ccccc1`, the call in assay [1], in assay [2], in assay [3], in assay [4], in assay [5] and in assay [6] was inactive. Besides, the result in assay [7] and in assay [8] was inactive.
As for `CON=C(C(=O)N[C@@H]1C(=O)N2C(C(=O)O)=C(COC(N)=O)CS[C@H]12)c1ccco1`, the compound was classed as inactive in assay [1], in assay [2], in assay [3], in assay [4], in assay [5] and in assay [6]. Further, the result in assay [7] and in assay [8] was inactive.
For `COc1cc2c(N3CCN(C(=O)Nc4ccc(OC(C)C)cc4)CC3)ncnc2cc1OCCCN1CCCCC1`, the compound was classed as inactive in assay [1], in assay [3], in assay [5] and in assay [7]. In addition, the AC50 was 35.5 µM (active) in assay [2], 36.9 µM (active) in assay [4], 34.7 µM (active) in assay [6] and 25.2 µM (active) in assay [8].
`CCCCCCCCNC(C)C(O)c1ccc(SC(C)C)cc1` (stereo not drawn): the AC50 in assay [1] is 22.4 µM (active); in assay [2] it was 35.8 µM (active); in assay [3], 15.2 µM (active); in assay [4] it was 18.7 µM (active); in assay [5], 18.3 µM (active); in assay [6], 23.9 µM (active). Besides, the AC50 was 19 µM (active) in assay [7] and 33.9 µM (active) in assay [8].
Turning to `CNc1ccc(O)cc1`, the compound was classed as inactive in assay [1], in assay [2], in assay [4], in assay [5], in assay [6] and in assay [8]. In addition, the AC50 in assay [3] was 82 µM (active); in assay [7] it was 78 µM (active).
For `CC(C)NCC1CCc2cc(CO)c([N+](=O)[O-])cc2N1` (stereo not drawn), the call in assay [1], in assay [2], in assay [3], in assay [4], in assay [5] and in assay [6] was inactive. In addition, the result in assay [7] and in assay [8] was inactive.
In the case of `Cc1ccccn1`, the compound was called inactive in assay [1], in assay [2], in assay [3], in assay [4], in assay [5] and in assay [6]. Moreover, the call in assay [7] and in assay [8] was inactive.
Turning to `NCCOCCN`, the compound was called inactive in assay [1], in assay [2], in assay [3], in assay [4], in assay [5] and in assay [6]. Also, the result in assay [7] and in assay [8] was inactive.
In the case of `O=C(CC(=O)C(F)(F)F)c1ccccc1`, the compound was called inactive in assay [1], in assay [2], in assay [4], in assay [5], in assay [6] and in assay [7]. In addition, the result in assay [8] was inactive. In addition, the half-maximal activity concentration (AC50) in assay [3] was 76.4 µM (active).
For `CC(=O)Oc1ccc(C2(c3ccc(OC(C)=O)cc3)Oc3ccccc3NC2=O)cc1`, the call in assay [1], in assay [3], in assay [4], in assay [5], in assay [7] and in assay [8] was inactive. Moreover, the AC50 in assay [2] is 2.17 µM (active); in assay [6], 6.63 µM (active).
As to `C[C@@H]1CCC2[C@@H](C)[C@@H](O)O[C@@H]3O[C@@]4(C)CC[C@@H]1[C@@]23OO4` (stereo partly drawn), the compound was called inactive in assay [1], in assay [2], in assay [3], in assay [4], in assay [5] and in assay [6]. Besides, the outcome in assay [7] and in assay [8] was inactive.
Consider `Brc1ccccc1-c1ccccc1`, for which the compound was classed as inactive in assay [1], in assay [2], in assay [3], in assay [4], in assay [5] and in assay [6]. Moreover, the call in assay [7] and in assay [8] was inactive.
Consider `CC(C)(C#N)Nc1nc(Cl)nc(NC2CC2)n1`, for which the compound was classed as inactive in assay [1], in assay [2], in assay [3], in assay [4], in assay [5] and in assay [6]. Further, the compound was called inactive in assay [7] and in assay [8].
As for `COc1cc(-c2ccc(-[n+]3nc(-c4ccccc4)nn3-c3ccc([N+](=O)[O-])cc3)c(OC)c2)ccc1-[n+]1nc(-c2ccccc2)nn1-c1ccc([N+](=O)[O-])cc1`, the AC50 in assay [1] was 13 µM (active); in assay [2], 19.1 µM (active); in assay [3], 21.3 µM (active); in assay [4], 36.5 µM (active); in assay [5], 11.4 µM (active); in assay [6], 21.7 µM (active). For the same compound, the AC50 in assay [7] is 17.6 µM (active); in assay [8], 18 µM (active).
In the case of `O=C(Nc1ccc(Br)cc1)c1cc(Br)c(Br)s1`, the AC50 in assay [1] is 23 µM (active); in assay [3] it was 32.2 µM (active); in assay [4], 18.8 µM (active); in assay [5], 19.5 µM (active); in assay [6], 19.9 µM (active). Moreover, the result in assay [2], in assay [7] and in assay [8] was inactive.
As for `O=S(=O)(O)c1ccc(O)cc1`, the call in assay [1], in assay [2], in assay [3], in assay [4], in assay [5] and in assay [6] was inactive. Besides, the call in assay [7] and in assay [8] was inactive.
For the compound `O=C1c2c(O)cccc2[C@H]([C@@H]2O[C@H](CO)[C@@H](O)[C@H](O)[C@H]2O)c2cc(CO)cc(O)c21`, the result in assay [1], in assay [2], in assay [3], in assay [4], in assay [5] and in assay [6] was inactive. For the same compound, the result in assay [7] and in assay [8] was inactive.
As for `CC(=O)[C@@]1(O)CC[C@H]2[C@@H]3C=C(Cl)C4=CC(=O)CC[C@]4(C)[C@H]3CC[C@@]21C`, the compound was called inactive in assay [1], in assay [3], in assay [4] and in assay [7]. Moreover, the AC50 was 37 µM (active) in assay [2], 23 µM (active) in assay [5], 37.9 µM (active) in assay [6] and 37.8 µM (active) in assay [8].
With `CC[C@H](C)[C@H]1O[C@]2(CC[C@@H]1C)C[C@@H]1C[C@@H](C/C=C(\C)[C@@H](O[C@H]3C[C@H](OC)[C@@H](O[C@H]4C[C@H](OC)[C@@H](O)[C@H](C)O4)[C@H](C)O3)[C@@H](C)/C=C/C=C3\CO[C@@H]4[C@H](O)C(C)=C[C@@H](C(=O)O1)[C@]34O)O2`, the AC50 in assay [1] was 5.51 µM (active); in assay [2] it was 17.6 µM (active); in assay [3] it was 6.87 µM (active); in assay [4] it was 14.5 µM (active); in assay [5], 6.4 µM (active); in assay [6], 8.8 µM (active). For the same compound, the AC50 in assay [7] was 7.23 µM (active); in assay [8] it was 9.63 µM (active).
Consider `CC(C)COCC(CN(Cc1ccccc1)c1ccccc1)N1CCCC1` (stereo not drawn), for which the compound was classed as inactive in assay [1], in assay [2], in assay [3], in assay [4], in assay [5] and in assay [6]. The compound was called inactive in assay [7] and in assay [8].

The record behind these values is PubChem BioAssay (EPA / NIEHS).
